Reference: PubChem BioAssay (EPA / NIEHS)
Activity calls are given as the source filed them. The calls were made as follows: active = hit-call score of the fitted dose curve at least 0.9, where 1 is the maximum; inactive = score below 0.9.

Experiments:
Details in all cases: mRNA level, 48 h; actives raise or lower the signal
[1] = read-out: Alkaline Phosphatase, Placental (ALPP) gene, ALPP (gene 250); assay: LTEA_HepaRG_ALPP: Life Technologies and Expression Analysis (LTEA) Assay for Alkaline Phosphatase, Placental (ALPP) gene using HepaRG (AID 2283468);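 as to AC50: differentiated human HepaRG liver cells in serum-free induction medium; ALPP transcript by TaqMan qRT-PCR normalized to ACTB GAPDH and POLR2A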
Method in brief: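 Expression of ALPP was quantified by qRT-PCR against three housekeeping genes in human HepaRG cultures treated for 48 h with an eight-point concentration series up to 100 uM. Activity in either direction was fitted relative to 0.5% DMSO.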

[2] = read-out: Bcl-2 (BAD) gene, BAD (gene 572); assay: LTEA_HepaRG_BAD: Life Technologies and Expression Analysis (LTEA) Assay for Bcl-2 (BAD) gene using HepaRG (AID 2283469)
Method in brief: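 HepaRG, 48 h exposure, 8-pt half-log curve from 100 uM in 0.5% DMSO, duplicates. Readout: TaqMan qRT-PCR for BAD mRNA, housekeeping-normalised (ACTB/GAPDH/POLR2A); gain or loss fitted against DMSO baseline.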

[3] = read-out: Bcl-2 (BAX) gene, BAX (gene 581); assay: LTEA_HepaRG_BAX: Life Technologies and Expression Analysis (LTEA) Assay for Bcl-2 (BAX) gene using HepaRG (AID 2283470)
Method in brief: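 Human HepaRG cells treated in duplicate for 48 h across eight concentrations (max 100 uM, 0.5% DMSO); BAX expression measured by qRT-PCR.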

[4] = read-out: adenosine kinase (ADK) gene, ADK (gene 132); assay: LTEA_HepaRG_ADK: Life Technologies and Expression Analysis (LTEA) Assay for adenosine kinase (ADK) gene using HepaRG (AID 2283471)
Method in brief: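 ADK expression quantified by qRT-PCR, normalised to three housekeeping genes, after 48 h exposure of HepaRG cells to eight concentrations (top 100 uM, half-log steps, duplicate, 0.5% DMSO). Up- or down-regulation fitted relative to vehicle.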

[5] = read-out: Alpha-fetoprotein (AFP) gene, AFP (gene 174); assay: LTEA_HepaRG_AFP: Life Technologies and Expression Analysis (LTEA) Assay for Alpha-fetoprotein (AFP) gene using HepaRG (AID 2283472);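 as to AC50: AFP transcript by TaqMan qRT-PCR normalized to ACTB GAPDH and POLR2A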
Method in brief: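 Measures AFP mRNA change in HepaRG after 48 h chemical exposure (8 half-log concentrations, highest 100 uM, 0.5% DMSO). Fold change relative to DMSO, fitted in both directions.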

[6] = read-out: BCL2L11 (gene 10018); assay: LTEA_HepaRG_BCL2L11: Life Technologies and Expression Analysis (LTEA) Assay for Bcl-2 (BCL2L11) gene using HepaRG (AID 2283473)
Method in brief: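 Cells were plated, cultured 48 h, switched to serum-free induction medium, then dosed in duplicate for 48 h at eight half-log concentrations up to 100 uM. Lysates underwent RNA isolation and TaqMan qRT-PCR; gain or loss versus DMSO was fitted.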

[7] = read-out: Apolipoprotein A-V (APOA5) gene, APOA5 (gene 116519); assay: LTEA_HepaRG_APOA5: Life Technologies and Expression Analysis (LTEA) Assay for Apolipoprotein A-V (APOA5) gene using HepaRG (AID 2283474)
Method in brief: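 Human liver HepaRG cells are treated 48 h with test chemicals (100 uM top, half-log dilutions, 0.5% DMSO). APOA5 mRNA induction or loss is measured by qRT-PCR relative to vehicle.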

[8] = read-out: Apoptosis regulator Bcl-2 (Homo sapiens) (UniProt P10415); assay: LTEA_HepaRG_BCL2: Life Technologies and Expression Analysis (LTEA) Assay for Bcl-2 gene using HepaRG (AID 2283475)
Method in brief: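 Each chemical was tested in duplicate on HepaRG cultures held in serum-free induction medium for 48 h, highest concentration 100 uM with half-log dilutions. Transcript levels came from multiplexed qRT-PCR, normalised to housekeeping genes; activity was scored in either direction relative to DMSO.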

[9] = read-out: Bcl-2 (BID) gene, BID (gene 637); assay: LTEA_HepaRG_BID: Life Technologies and Expression Analysis (LTEA) Assay for Bcl-2 (BID) gene using HepaRG (AID 2283476)
Method in brief: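 Assay used HepaRG hepatic cells treated 48 h in serum-free medium with half-log dilutions from 100 uM. Endpoint: BID mRNA, qRT-PCR, normalized to ACTB/GAPDH/POLR2A.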

[10] = read-out: Caspase-3 (Homo sapiens) (UniProt P42574); assay: LTEA_HepaRG_CASP3: Life Technologies and Expression Analysis (LTEA) Assay for cysteine-aspartic acid protease (CASP3) using HepaRG (AID 2283477)
Method in brief: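 In HepaRG liver cells dosed for 48 h at up to 100 uM (eight-point, duplicate), CASP3 expression changes are scored by qRT-PCR. Activity is fitted in both directions with 0.5% DMSO as baseline.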

Measured: AC50

Apoptosis regulator Bcl-2 (Homo sapiens), sequence (P10415 whole entry, looked up): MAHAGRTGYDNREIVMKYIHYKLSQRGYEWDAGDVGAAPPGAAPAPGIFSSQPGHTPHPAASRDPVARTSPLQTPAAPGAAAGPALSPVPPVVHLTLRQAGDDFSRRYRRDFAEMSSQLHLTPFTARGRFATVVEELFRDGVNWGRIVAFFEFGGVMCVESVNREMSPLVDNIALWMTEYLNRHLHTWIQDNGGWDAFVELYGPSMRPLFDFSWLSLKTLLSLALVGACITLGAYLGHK
Caspase-3 (Homo sapiens), sequence (P42574 whole entry, looked up): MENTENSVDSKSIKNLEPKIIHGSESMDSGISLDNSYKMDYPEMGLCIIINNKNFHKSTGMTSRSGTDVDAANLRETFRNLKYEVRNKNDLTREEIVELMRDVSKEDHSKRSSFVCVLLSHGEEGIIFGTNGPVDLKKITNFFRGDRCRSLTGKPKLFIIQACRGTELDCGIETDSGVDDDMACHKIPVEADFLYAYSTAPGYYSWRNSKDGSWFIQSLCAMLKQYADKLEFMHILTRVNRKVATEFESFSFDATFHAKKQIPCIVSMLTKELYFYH

Cc1ccc(Cl)cc1
not listed: [9] | [10]
inactive: all other assays above

NCCO
inactive: all assays above

COc1cc(-c2nc(NC(=O)c3cc4cc(C)cc(C)c4n3CC(=O)O)sc2CCC2CCCCC2)c(OC)cc1Cl
inactive: [1] | [2] | [3] | [7]
active: [4] 15.6 µM | [5] 6.7 µM | [6] 60.6 µM | [8] 20.1 µM | [9] 5.4 µM

Cc1ccc(C(C)C)c(O)c1
not listed: [9] | [10]
inactive: all other assays above

CCCCCCCCCCCCCO
not listed: [9] | [10]
inactive: all other assays above

Nc1ccccc1N
active: [3] 40.6 µM | [4] 85.7 µM | [5] 72 µM | [6] 50 µM | [7] 58.2 µM
inactive: all other assays above

Cc1c(C(=O)O)c(O)cc2c1C(=O)c1c(O)c([C@@H]3O[C@H](CO)[C@@H](O)[C@H](O)[C@H]3O)c(O)c(O)c1C2=O
not listed: [10]
inactive: all other assays above

NCC1(Cc2noc(=O)[nH]2)CCCCC1
not listed: [9] | [10]
inactive: all other assays above

CC(C)(C)c1cc(O)c(C(C)(C)C)cc1O
active: [1] 90.8 µM | [4] 76.7 µM | [5] 77.7 µM | [9] 84.3 µM | [10] 79.4 µM
inactive: [2] | [3] | [6] | [7] | [8]

COCCOCCOC
inactive: [1] | [3] | [6] | [7]
active: [2] 1.39 µM | [4] 2.17 µM | [5] 0.517 µM | [8] 0.723 µM | [9] 1.05 µM | [10] 0.423 µM

C=CCOC(=O)c1ccccc1C(=O)OCC=C
not listed: [9] | [10]
inactive: all other assays above

CCCCCCCCCCO
inactive: all assays above

CC(CO)OC(C)CO (stereo unspecified) (tested in a mixture with another compound)
inactive: all assays above

O=C(O)CCCCC(=O)O
not listed: [9] | [10]
inactive: all other assays above

OC[C@@H](O)[C@@H](O)[C@H](O)[C@H](O)CO
inactive: all assays above

Cc1ccccc1Cl
not listed: [9] | [10]
inactive: all other assays above

Nc1nc(N)c2nc(CNc3ccc(C(=O)N[C@@H](CCC(=O)O)C(=O)O)cc3)cnc2n1
active: [5] 0.11 µM
inactive: all other assays above

CC1=C(/C=C/C(C)=C/C=C/C(C)=C/CO)C(C)(C)CCC1
active: [7] 52.2 µM
not listed: [9] | [10]
inactive: all other assays above

Nc1ccc(S(=O)(=O)c2ccc(N)cc2)cc1
not listed: [9] | [10]
inactive: all other assays above

COc1ccc(C)cc1N
not listed: [9] | [10]
inactive: all other assays above

COc1ccc2c(c1)c(CC(=O)O)c(C)n2C(=O)c1ccc(Cl)cc1
not listed: [9] | [10]
inactive: all other assays above

CCNc1cccc(C)c1
inactive: all assays above

Cc1ccc(C)c(C)c1
not listed: [10]
inactive: all other assays above

Cc1ccc(N(C)C)cc1
not listed: [10]
inactive: all other assays above

CCCCCCCCCCC
not listed: [9] | [10]
inactive: all other assays above

Nc1ccc2c(c1)C(=O)c1ccccc1C2=O
active: [3] 15 µM | [5] 22.8 µM | [7] 5.42 µM
not listed: [10]
inactive: all other assays above

CC(C)c1ccc(C(=O)N=C(N)N)cc1S(C)(=O)=O
active: [1] 0.59 µM | [2] 0.407 µM | [3] 7.39 µM | [4] 0.418 µM | [5] 0.35 µM | [6] 0.397 µM | [7] 0.302 µM | [8] 0.558 µM | [9] 0.367 µM

C[C@]12C=CC(=O)C=C1CC[C@@H]1[C@@H]2C(=O)C[C@@]2(C)[C@H]1CC[C@]2(O)C(=O)CO
not listed: [10]
inactive: all other assays above

CCCCCC(=O)O
not listed: [10]
inactive: all other assays above

CC(=O)OC/C=C(\C)CCC=C(C)C
inactive: all assays above

C=CCc1ccc(O)c(OC)c1
not listed: [9]
inactive: all other assays above

CNCc1cc(F)ccc1Oc1ccc(Cl)c(Cl)c1
active: [1] 81.8 µM | [8] 88.3 µM
not listed: [9]
inactive: all other assays above

Cc1oc(-c2ccccc2)nc1CCOc1cccc2c1ccn2CCC(=O)O
inactive: [2] | [4] | [10]
active: [1] 63 µM | [3] 50 µM | [5] 80.8 µM | [6] 14.1 µM | [7] 80.7 µM | [8] 86.3 µM

Oc1ccc2c(c1)OC[C@@H](N1CCC(O)(c3ccc(F)cc3)CC1)[C@H]2O
not listed: [1] | [10]
inactive: all other assays above

C1CCC(SSC2CCCCC2)CC1
not listed: [1] | [10]
inactive: all other assays above

CCCCc1ccc2c(n1)[C@@H](c1ccc(OC)cc1C[C@H](C)C(=O)O)[C@H](C(=O)O)[C@H]2c1ccc2c(c1)OCO2
not listed: [1] | [9] | [10]
inactive: all other assays above

CCOC(=O)CCC(=O)OCC
active: [4] 79.3 µM
not listed: [1] | [10]
inactive: all other assays above

Cc1nc(C)nc(N2C[C@@H](C)N(c3ccnc([C@@H](C)O)n3)[C@@H](C)C2)n1
not listed: [1] | [9] | [10]
inactive: all other assays above

CCCCN(CCCC)CCCC
inactive: all assays above

CN1CCN(Cc2cc(-c3ccc4[nH]c(=O)oc4c3)co2)[C@@H](c2ccc(F)cc2)C1
active: [5] 90.1 µM
not listed: [1] | [9] | [10]
inactive: all other assays above

CCCCCCCCCCCCCCCC
not listed: [1] | [9] | [10]
inactive: all other assays above

CCCCCCC(=O)OCC
not listed: [9]
inactive: all other assays above

CC(=O)OCCOCCOCCOC(C)=O
inactive: all assays above
